Laboratory results reported in PubChem BioAssay AID1671190 (National Center for Advancing Translational Sciences (NCATS), 2021).
The campaign covered roughly 580,000 compounds. About 6,100 (1.1%) were called active. Roughly 15% stayed inconclusive and do not appear here. For the sample, actives were picked, then their nearest neighbours and some compounds at random. Unmarked numbers belong to inactive results. The call rests on the fitted dose curve; in most records, active means well fitted inhibition curve with a large enough effect; inconclusive means small, poorly fitted or top-dose-only effect, or another doubt; inactive means no such curve, though single readings can be large or run the other way.

Target: Polyunsaturated fatty acid lipoxygenase ALOX12 (Homo sapiens) (UniProt P18054)
Sequence (P18054 whole entry, looked up): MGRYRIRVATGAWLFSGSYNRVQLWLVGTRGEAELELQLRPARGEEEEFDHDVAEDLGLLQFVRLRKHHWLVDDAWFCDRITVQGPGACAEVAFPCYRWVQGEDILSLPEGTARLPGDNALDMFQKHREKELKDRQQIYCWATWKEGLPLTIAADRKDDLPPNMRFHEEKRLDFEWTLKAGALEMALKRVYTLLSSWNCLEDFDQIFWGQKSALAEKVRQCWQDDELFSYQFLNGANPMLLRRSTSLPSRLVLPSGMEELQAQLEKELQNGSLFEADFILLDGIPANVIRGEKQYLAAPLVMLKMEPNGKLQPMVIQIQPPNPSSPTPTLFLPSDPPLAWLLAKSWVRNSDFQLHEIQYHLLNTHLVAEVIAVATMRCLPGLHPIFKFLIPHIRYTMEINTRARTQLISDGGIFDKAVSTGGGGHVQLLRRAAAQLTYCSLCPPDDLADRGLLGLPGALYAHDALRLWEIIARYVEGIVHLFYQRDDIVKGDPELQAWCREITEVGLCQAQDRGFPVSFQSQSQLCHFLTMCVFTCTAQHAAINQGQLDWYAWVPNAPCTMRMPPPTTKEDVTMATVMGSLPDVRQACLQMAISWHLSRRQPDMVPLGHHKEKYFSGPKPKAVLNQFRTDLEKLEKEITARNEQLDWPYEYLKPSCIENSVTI
Assay: Primary qHTS assay for inhibitors of human arachidonate 12S-lipoxygenase (ALOX12): Round 2
Conditions: purified 12hLO, xylenol orange hydroperoxide absorbance; series mostly up to 108 µM; activity change, negative = inhibition: at the top concentration
Source text: Assay Provider: Theodore R. Holman Ph.D. University of California, Santa Cruz, California Human lipoxygenase 12hLO is a member of the closely related lipoxygenase family of enzymes which catalyze the site-specific oxidation of arachidonic acid to various hormone precursor molecules and as such is a candidate for drug development in a variety of disease areas, such as cancer and inflammation. Inhibition of 12hLO activity was screened by utilizing arachidonic acid as a substrate. The extent of hydroperoxide product formation was measured by a secondary chromogenic reaction in which xylenol orange (XO, Sigma-Aldrich, cat. number 39,818-7) reacts with the ferric ions produced from the reaction between the hydroperoxide and ferrous ions. The Fe (III)-XO complex is characterized with red-shifted absorbance at 560 nm. A purified preparation of human 12hLO was supplied by Dr. Holman laboratory, University of California, Santa Cruz.
PROTOCOL TABLE SEQUENCE No. (e.g., 1, 2, 3, etc.); […] (e.g., Cells, Incubation, Reagent, etc.); VALUE; DESCRIPTION 1; Enzyme; 3 uL; 150 nM 12hLO enzyme solution dispensed in 1536-well Greiner black, clear bottom plates. 2; Compound; 23 nL; compounds and controls were added. 3; Incubate; 15 min; room temperature. 4; Substrate; 1 uL; 40 uM arachidonic acid (final concentration). 5; Incubate; 30 min; room temperature. 6; Reagent; 4 uL; Fe-XO solution was added to each well. 7; Incubation; 30 min; room temperature 8; Detector; absorbance; Read 1 at 405 nm absorbance using ViewLux (Perkin-Elmer) CCD imager. 9; Detector; absorbance; Read 2 at 573 nm absorbance using ViewLux (Perkin-Elmer) CCD imager. NOTES (numbers refer to sequence above) 1; 150 nM 12hLO (final concentration) in buffer solution (25 mM Hepes, 0.01% Triton X-100, pH 7.0) was dispensed in columns 1, 2, 5-48. Column 1 is neutral (100% activity). Buffer only was dispensed in columns 3 and 4 as no enzyme negative controls. The plates were covered with metal lids with gas-exchange holes. 2; Compounds were pin transferred via a Kalypsys Pin Tool (Wako USA) in column 5-48. Control compound was transferred in column 2, titration of nordihydroguaiaretic acid (NDGA, Sigma-Aldrich, N5023) with top concentration of 20 mM in DMSO then 1:3 dilution in duplicate. Dilution factor of 23 nL into 4 uL final assay volume. 3; Covered assay plates were incubated for 15 min at room temperature. 4; Substrate was added to start the reaction; 40 uM arachidonic acid (Sigma-Aldrich, St. Louis, MO) was dispensed throughout the plate. 6; Chromogenic detection reagent solution (divalent iron/xylenol orange, Fe-XO) was added to each well: 200 uM xylenol orange, 300 uM ferrous ammonium sulfate prepared freshly in 50 mM sulfuric acid. 8, 9; Two absorbance readouts were obtained at 405 nm and at 573 nm using a ViewLux high-throughput CCD plate imager (Perkin-Elmer). The 573 to 405 (Read 2 / Read 1) absorbance ratio was used to compute reaction progress.
On the % scale 0 is the no-effect control and ±100 the full control effect; potency means the concentration at half of the fitted maximal effect.

Structure (SMILES)	Potency	activity change, negative = inhibition
CCOC(=O)c1sc(=S)n2c1[nH]c(=O)c1ccc(C(=O)OC)cc12	15.8 µM (active)	–
CCOC(=O)c1c(NC(C)=O)sc2c(OCC(=O)Nc3ccccc3C)c(C)ccc12	–	4.61%
CSc1ccccc1C(=O)NC(C)c1ccccc1 (stereo not drawn)	–	-1.43%
CSc1nnnn1-c1ccc(C(=O)Nc2ccccc2F)cc1	–	0.435%
CCc1ccc(-c2nc(-c3nc(-c4cccs4)cs3)sc2C)cc1	–	-10.7%
CSc1ccc(C(=O)N2CCC(n3nccc3NC(=O)CC(C)C)CC2)cc1	–	0.71%
CC1(C)CC(=O)C2=C(C1)OC(N)=C(C#N)C2c1cccnc1 (stereo not drawn)	–	-14.4%
CC(=O)c1ccc(NC(=O)C(C)Sc2nnc(-c3ccco3)n2-c2ccccc2)cc1 (stereo not drawn)	–	7.66%
CCNC(=O)[C@@H]1CCCN1[C@@H](C(=O)NC)c1ccccc1OC	–	31.9% [at 176 µM]
CN(C(=O)CN1CCN(c2cc(-c3ccc(OCc4ccccc4)cc3)ncn2)CC1)c1ccccc1	10 µM (active)	–
COc1cc(S(=O)(=O)Nc2ccccc2OC)ccc1NC(C)=O	–	-2.8%
Cc1ccc(C(N)=O)c(OCc2coc(-c3ccccc3)n2)c1	–	-0.951%
Cc1ccc(S(=O)(=O)N2CCN(CC(=O)NC(C)c3cccs3)CC2)cc1 (stereo not drawn)	0.708 µM (active)	–
N#Cc1ccccc1Sc1ccccc1C(=O)Nc1ccc2c(c1)CCC2	20 µM (active)	–
CC1(C2CC2)NC(=O)N(CC(=O)Nc2cccc3cccnc23)C1=O (stereo not drawn)	–	-61.8%
CCCCc1noc(CSc2cc(C(N)=O)c3ccccc3n2)n1	–	-28.2%
CCOC(=O)N1CCN(Cc2nc(Cc3cccc(C(F)(F)F)c3)no2)CC1	–	15.8%
COC(=O)[C@H](Cc1ccc(OC)cc1)NC(=O)[C@H]1CN(C(=O)c2ccc(N(C)C)cc2)CCN1S(=O)(=O)c1ccccc1	–	6.47%
Cc1cnc(-c2ccncc2)n1CCN	3.55 µM (active)	–
S=c1[nH]nc(-c2ccc(Cl)cc2)n1CC1CCCO1 (stereo not drawn)	44.7 µM (active)	–
Cc1ccc(-c2csc(Nc3ccccc3)n2)c(C)c1	–	-61.9%
CCc1ccccc1NC(=O)CSc1nc2ccccc2nc1C	–	-0.561%
CC1(C)Cc2ccccc2-c2[nH]c(=S)[nH]c(=O)c21	7.94 µM (active)	–
Cc1cc(Cl)ccc1NC(=S)NCCCN1CCCC1=O	–	-17.6%
CC(C)N1C(=O)C2(CCCC2)C1C(=O)Nc1ccc2c(c1)N(C)CCC2 (stereo not drawn)	–	71.1%
COc1ccc(-n2nnc(C(=O)NCc3ccccc3)c2N)cc1OC	–	-20.9%
O=[N+]([O-])/C=C/c1ccc2c(ccn2Cc2ccccc2)c1	–	-11.5%

Structure (SMILES)	Potency	activity change, negative = inhibition
Cc1ccc(NC(=O)CN2C(=O)C(C)(C)c3cc(S(=O)(=O)N4CCCCC4)ccc32)cc1F	–	1.73%
Cc1cc2nc(/C(C#N)=C\c3ccc(OCc4ccc(F)cc4)cc3)[nH]c2cc1C	–	-13.3%
Cc1ccc(OCCC(=O)Nc2cc3c(cc2Cl)OCCO3)c(C)c1	–	7.57%
COc1ccccc1NC(=O)c1cc2c(OC)c(OC)c(OC)cc2[nH]1	–	17.8%
CC(Sc1ccccn1)C(=O)Nc1cccc(Cl)c1 (stereo not drawn)	–	-37.3%
O=C(c1cccc(Br)c1)N1CCC(CCc2ccc(O)cc2)CC1	–	-3.12%
COc1c(O)cc2oc(-c3ccc(O)c(O)c3)cc(=O)c2c1O	31.6 µM (active)	–
CCOC(=O)c1ccc(NC(=O)N2Cc3[nH]cnc3C[C@H]2c2nc(-c3ccc(Cl)cc3)no2)cc1	–	37.1%
CCN1CCC(O)(/C=C/c2ccc(C)cc2)C(C(=O)/C=C/c2ccc(C)cc2)C1 (stereo not drawn)	50.1 µM (active)	–
COCC1CN(C(C)=O)CC12CCN(C(=O)c1n[nH]c(=O)c3ccccc13)CC2 (stereo not drawn)	–	36.8%
COCCn1c(SCc2cccc(Br)c2)nnc1-c1ccccc1	–	0.725%
O=C(NC1CCCc2c1[nH]c1ccc(F)cc21)c1n[nH]c2c1CCCC2 (stereo not drawn)	–	13.5%
COc1cccc(CNC(=O)Cn2c(=O)oc3cc(S(=O)(=O)N4CCCCC4)ccc32)c1	–	-2.03%
NC(=O)c1c(Nc2nc3c(F)cccc3s2)sc2c1CCCC2	28.2 µM (active)	–
Cc1nc(C)c(C(=O)N2CCCC(C(=O)NCc3ccccc3)CCNC(=O)CC2)s1 (stereo not drawn)	–	-1.73%
Cc1ccccc1Nc1scc(-c2ccc(Br)cc2)[n+]1-c1ccccc1C	–	-14%
Cc1ccc(-c2c3c(=O)n(C)c(=O)n(C)c3cn2-n2cnnc2)cc1	–	209%
O=C(CCc1c[nH]c2ccccc12)Nc1ccc(F)cc1	–	-4.74%
CCc1ccc(CN(C)C(=O)Cn2cnc3c2c(=O)n(C)c(=O)n3C)cc1	–	-21.2%
CC(C)c1noc(-c2cn(C3CCN(C(=O)COc4ccc(F)cc4)CC3)nn2)n1	–	26.4%
Cc1cc(/C=N/NC(N)=O)c(C)n1C1CCCCC1	–	6.3%
CC(=O)Nc1cccc(C(=O)N2CCC3(CC2)NC(=O)N(c2cccc(Cl)c2)N3)c1	1.41 µM (active)	–
Cc1cccc(Oc2c(C(F)(F)F)oc3cc(OCC(=O)OCCC(C)C)ccc3c2=O)c1	–	11.5%
Cc1nn(CCc2nc(-c3ccccc3F)cs2)c2[nH]c(=O)cc(C(F)(F)F)c12	7.08 µM (active)	–
COc1ccc(C(=O)N/N=C2\CCS(=O)(=O)c3ccc(F)cc32)cc1OC	–	11.9%
CC(C)C(=O)Nc1ccc(-c2nc3ccccc3o2)cc1	–	-38.4%
